Consider 36 compounds from PubChem BioAssay (NCATS).

The structures appear in SMILES notation. Results filed as inconclusive are left out. Unmarked numbers belong to inactive results. Calls follow the shape of the dose curve; as a rule, active = well fitted inhibition curve with a large enough effect; inconclusive = small, poorly fitted or top-dose-only effect; inactive = no such curve, though single readings can be large or run the other way.

This experiment in a line: Primary qHTS for inhibitors of La Crosse Virus (LACV) - induced cell death in SH-SY5Y cells (AID 1508616).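 Also: top concentration of the series differs between compounds; 0% = infected DMSO wells and 100% = uninfected DMSO wells; higher means more rescue of cells from virus-induced death.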 The settings on record: SH-SY5Y LACV cytopathicity rescue, ATP luminescence, 6 d; series mostly up to 4.29 µM; activity change: at the top concentration. In outline: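 Screening measures cell viability in LACV-infected SH-SY5Y cultures. Compound was added before virus (0.01 MOI), and ATP was detected by luminescence 6 days later.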
As for `CC[n+]1c(-c2ccccc2)c2cc(N)ccc2c2ccc(N)cc21`, the “activity change” value was 40.7%.

With `CN1C(=O)[C@@H](NC(=O)c2cc3ccccc3[nH]2)N=C(c2ccccc2)c2ccccc21`, the “activity change” value is 16.8%.

With `CCCOC(=O)Cc1ccc(OCC(=O)N(CC)CC)c(OC)c1`, the “activity change” value was 0%.

Regarding `CCOC(C(=O)OCCN(C)C)(c1ccccc1)c1ccccc1`, the “activity change” value was 24.3%.

`ClCCCN1CCN(c2cccc(Cl)c2)CC1`: the “activity change” value is -5.81%.

For the compound `CC(C)NCC(O)c1ccc(N)c(C#N)c1` (stereo unspecified), the “activity change” value is 18.4%.

Turning to `COc1ccc2c(C(=O)c3ccc(Cl)cc3)c(C)n(CC(=O)O)c2c1`, the “activity change” value was -1.12%.

`C[C@H](N)[C@H](O)c1ccc(O)c(O)c1`: the “activity change” value was 12.7%.

As to `NCc1cccnc1`, the “activity change” value was -2.96%.

Take `Clc1ccc(CSC(Cn2ccnc2)c2ccc(Cl)cc2Cl)cc1` (stereo unspecified): the “activity change” value is 30.4%.

Regarding `Clc1ccc(CO/N=C(\Cn2ccnc2)c2ccc(Cl)cc2Cl)c(Cl)c1`, the “activity change” value is 30.3%.

As for `O=C(CBr)Nc1ccc(Cl)cc1C(=O)c1ccccc1F`, the “activity change” value is 36.2%.

Regarding `CCN(Cc1ccc(Cl)nc1)/C(=C/[N+](=O)[O-])NC`, the “activity change” value is 2.14%.

With `O=C1NCN(c2ccccc2)C12CCN(CCCOc1ccc(F)cc1)CC2`, the “activity change” value was -20.9%.

As for `OC(O)C(Cl)(Cl)Cl`, the “activity change” value is 2.99%.

On to `CCOP(=S)(OCC)O/N=C(\C#N)c1ccccc1`, for which the “activity change” value was -2.77%.

Regarding `CCc1ccc(C2CCNCC2)cc1`, the “activity change” value is -13.8%.

`CCC(=O)OC1(c2ccccc2)CCN(C)CC1`: the “activity change” value was 7.29% [at 9.63 µM].

With `O=C(N[C@@H]1N=C(c2ccccc2F)c2cccc3c2N(CC3)C1=O)c1cc2ccccc2[nH]1`, the “activity change” value was -6.02%.

Turning to `CC[C@]1(O)CC[C@H]2[C@@H]3CCC4=CCCC[C@@H]4[C@H]3CC[C@@]21C`, the “activity change” value is 5.22%.

Take `C[C@]12Cc3nonc3C[C@@H]1CC[C@@H]1[C@@H]2CC[C@@]2(C)[C@H]1CC[C@]2(C)O`: the “activity change” value is 32.5%.

Turning to `COc1cc(N)c(Cl)cc1C(=O)NC1CN2CCC1CC2` (stereo unspecified), the “activity change” value was 14.2%.

Turning to `Cc1nnc2n1-c1sc(CCc3ccc(CC(C)C)cc3)cc1C(c1ccccc1Cl)=NC2C` (stereo unspecified), the “activity change” value is -11.5%.

In the case of `C[N+](C)(C)CCOC(=O)C(O)(c1ccccc1)c1ccccc1`, the “activity change” value is -2.4%.

In the case of `CNC(=O)NC(O)C(Cl)(Cl)Cl` (stereo unspecified), the “activity change” value is -0.582%.

For the compound `COc1cc(CC#N)cc(OC)c1OC`, the “activity change” value was -5.76%.

For the compound `Oc1ccc([C@H]2CNCc3c2ccc(O)c3O)cc1O`, the “activity change” value is -8.89%.

`CCS(=O)(=O)C(C)(C)S(=O)(=O)CC`: the “activity change” value was -4.75%.

In the case of `C[C@@H]1CN(C2CCC(C#N)(c3ccc(F)cc3)CC2)CC[C@]1(C(=O)O)c1ccccc1` (stereo partly specified), the “activity change” value is -3.79%.

Regarding `CCN1CCCC1CNC(=O)C(O)(c1ccccc1)c1ccccc1` (stereo unspecified), the “activity change” value was 7.7%.

Take `CCCCCCCCCCCC[N+](C)(C)CCOc1ccccc1`: the “activity change” value is 18.7%.

Turning to `CC[C@H](O)C(C[C@H](C)N(C)C)(c1ccccc1)c1ccccc1`, the “activity change” value is -16.8% [at 9.63 µM].

As to `C#C[C@]1(O)C=C[C@H]2[C@@H]3CCC4=CC(=O)CC[C@@H]4[C@H]3CC[C@@]21CC`, the “activity change” value was 32.7%.

As to `Oc1c(Br)cc(Br)cc1Br`, the “activity change” value is -3.36%.

Regarding `CC(CC(C(N)=O)(c1ccccc1)c1ccccc1)N(C)C` (stereo unspecified), the “activity change” value is 3.1%.

Consider `Cc1nc2ccccc2c(=O)n1-c1ccccc1Cl`, for which the “activity change” value is 17.8% [at 8.54 µM].
